Data as given in the supplement of paper PMC12645437, “Orthogonal IMiD-Degron Pairs Induce Selective Protein Degradation in Cells” (ACS Chemical Biology, 2025).
In all, about 8,300 sequences were measured (“log2 fold change of degron read counts, EGFP-low vs EGFP+ sorted cells (limma voom), compound-induced degradation”: median about -1.1, highest 2% from about 3.2 on). This excerpt belongs to a sample that is enriched for the highest values.

T1: CRBN, Q96SW2
T1 chain: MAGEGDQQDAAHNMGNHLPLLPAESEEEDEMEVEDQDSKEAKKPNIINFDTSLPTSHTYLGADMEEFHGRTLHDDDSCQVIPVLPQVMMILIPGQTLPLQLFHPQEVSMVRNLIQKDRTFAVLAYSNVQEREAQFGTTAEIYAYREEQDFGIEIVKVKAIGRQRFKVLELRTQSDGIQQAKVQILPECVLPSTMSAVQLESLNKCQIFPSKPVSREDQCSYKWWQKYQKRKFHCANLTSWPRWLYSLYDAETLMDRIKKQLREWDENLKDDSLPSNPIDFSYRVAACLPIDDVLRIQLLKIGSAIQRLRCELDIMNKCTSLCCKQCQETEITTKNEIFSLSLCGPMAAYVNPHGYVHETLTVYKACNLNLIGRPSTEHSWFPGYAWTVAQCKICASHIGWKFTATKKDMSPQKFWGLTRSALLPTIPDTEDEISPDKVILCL


Biological target: T1, CRBN, Q96SW2
Experiment: log2 fold change of degron read counts, EGFP-low vs EGFP+ sorted cells (limma voom), compound-induced degradation; higher = more compound-induced degradation of the degron-EGFP fusion; degrons are variants of IKZF1/3 zinc finger 2; compound dose not given here
Conditions: Jurkat, 18 h
Method: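 Pooled library of 8380 IKZF3 ZF2 degron mutants (positions 146-167 varied within the IKZF3 130-189 degron; only the varied core is printed, flanks not printed) fused to EGFP with IRES-mCherry, lentivirally expressed in Jurkat cells. mCherry+ cells were treated with one IMiD compound for 18 h (dose not stated) and FACS-sorted into EGFP-low and EGFP+ populations. Degron sequences were counted by NGS, and log2FC (EGFP-low vs EGFP+) was estimated by limma voom over 3 biological replicates.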

[1] = compound: compound 19 (5-tert-butyl-thalidomide)
[2] = compound: compound 22 (5-morpholino-thalidomide)
[3] = compound: compound 33 (diphenyl IMiD analogue)
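Further: pooled lentiviral library of zinc finger degron-EGFP fusions in mCherry-positive Jurkat cells, FACS-sorted after compound exposure, with degron abundance counted by next-generation sequencing.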

Row | Sequence | log2 fold change of degron read counts [1] | log2 fold change of degron read counts [2] | log2 fold change of degron read counts [3] | log2 fold change of degron read counts (compound: thalidomide)
1 | FFCPICGHDFTQKGNLLRHIKL [46F_47F_49P_50I_52G_53H_54D_55F_67L_, Q9UKT9] | -2.5 | -3.06 | -2.39 | -2.25
2 | FLCEICGAYFTQKGNLLRHIKL [46F_47L_49E_50I_52G_53A_54Y_55F_67L_, Q9UKT9] | 0.402 | -0.763 | 0.888 | 1.03
3 | FMCNICGAPFTQKGNLLRHIKL [46F_47M_49N_50I_52G_53A_54P_55F_67L_, Q9UKT9] | 2.52 | 3.05 | 3.24 | 2.42
4 | FFCNICGAPFTQKGNLLRHIKL [46F_47F_49N_50I_52G_53A_54P_55F_67L_, Q9UKT9] | 3.82 | 3.29 | 1.81 | 0.893
5 | FSCNICGAPFTQKGNLLRHIKL [46F_47S_49N_50I_52G_53A_54P_55F_67L_, Q9UKT9] | 2.52 | 2.26 | 1.18 | 1.71
6 | FACNICGAPFTQKGNLLRHIKL [46F_47A_49N_50I_52G_53A_54P_55F_67L_, Q9UKT9] | 3 | 2.25 | 0.28 | 1.19
7 | FHCNICGAPFTQKGNLLRHIKL [46F_47H_49N_50I_52G_53A_54P_55F_67L_, Q9UKT9] | 3.64 | 3.01 | 1.94 | 1.11
8 | FHCNQCGAPFTQKGNLLRHIKL [46F_47H_49N_50Q_52G_53A_54P_55F_67L_, Q9UKT9] | -0.273 | -1.39 | -1.33 | -1.72
9 | FQCNICGAPFTQKGNLLRHIKL [46F_47Q_49N_50I_52G_53A_54P_55F_67L_, Q9UKT9] | 2.35 | 3.09 | 1.74 | 3.71
10 | FDCNICGAPFTQKGNLLRHIKL [46F_47D_49N_50I_52G_53A_54P_55F_67L_, Q9UKT9] | 0.00765 | 0.55 | -0.25 | 0.701
11 | FKCNICGAPFTQKGNLLRHIKL [46F_47K_49N_50I_52G_53A_54P_55F_67L_, Q9UKT9] | 1.75 | 0.553 | -1.66 | 1.84
12 | FWCEICGRFFTQKGNLLRHIKL [46F_47W_49E_50I_52G_53R_54F_55F_67L_, Q9UKT9] | 1.04 | 1.16 | 0.269 | -0.94
13 | FVCNQCGHRFTQKGNLLRHIKL [46F_47V_49N_50Q_52G_53H_54R_55F_67L_, Q9UKT9] | -2.83 | -3 | -2.59 | -2.33
14 | FWCPICGHTFTQKGNLLRHIKL [46F_47W_49P_50I_52G_53H_54T_55F_67L_, Q9UKT9] | -1.68 | -1.6 | -1.41 | -2.18
15 | FVCEQCGADFTQKGNLLRHIKL [46F_47V_49E_50Q_52G_53A_54D_55F_67L_, Q9UKT9] | -3.51 | -2.64 | -2.37 | -2.14
16 | FCCNICGAKFTQKGNLLRHIKL [46F_47C_49N_50I_52G_53A_54K_55F_67L_, Q9UKT9] | 1.13 | 0.951 | -1.32 | 1.19
17 | FKCPICGRAFTQKGNLLRHIKL [46F_47K_49P_50I_52G_53R_54A_55F_67L_, Q9UKT9] | -2.37 | -1.6 | -2.65 | -0.307
18 | FHCEVCGAAFTQKGNLLRHIKL [46F_47H_49E_50V_52G_53A_54A_55F_67L_, Q9UKT9] | 3.08 | 2.89 | 1.84 | 0.737
19 | FCCEVCGAAFTQKGNLLRHIKL [46F_47C_49E_50V_52G_53A_54A_55F_67L_, Q9UKT9] | 3.57 | 2.96 | 2.1 | 2.35
20 | FGCEVCGAAFTQKGNLLRHIKL [46F_47G_49E_50V_52G_53A_54A_55F_67L_, Q9UKT9] | 2.88 | 2.24 | 1.96 | 1.02
21 | FQCEVCGAAFTQKGNLLRHIKL [46F_47Q_49E_50V_52G_53A_54A_55F_67L_, Q9UKT9] | 2.72 | 3.34 | 2.22 | 3.65
22 | FYCPVCGAAFTQKGNLLRHIKL [46F_47Y_49P_50V_52G_53A_54A_55F_67L_, Q9UKT9] | 2.93 | 2.85 | 2.36 | 0.969
23 | FWCEVCGAAFTQKGNLLRHIKL [46F_47W_49E_50V_52G_53A_54A_55F_67L_, Q9UKT9] | 3.39 | 3.9 | 2.77 | 1.54
24 | FMCEVCGAAFTQKGNLLRHIKL [46F_47M_49E_50V_52G_53A_54A_55F_67L_, Q9UKT9] | 2.23 | 2.48 | 2.75 | 2.28
25 | FCCNVCGAAFTQKGNLLRHIKL [46F_47C_49N_50V_52G_53A_54A_55F_67L_, Q9UKT9] | 0.855 | 0.945 | 0.918 | 0.447
26 | FYCEVCGAAFTQKGNLLRHIKL [46F_47Y_49E_50V_52G_53A_54A_55F_67L_, Q9UKT9] | 3.87 | 3.7 | 2.98 | 1.8
27 | FNCEVCGAAFTQKGNLLRHIKL [46F_47N_49E_50V_52G_53A_54A_55F_67L_, Q9UKT9] | 3.07 | 1.6 | 0.0337 | 0.576
28 | FYCNVCGAAFTQKGNLLRHIKL [46F_47Y_49N_50V_52G_53A_54A_55F_67L_, Q9UKT9] | 1.57 | 2.01 | 1.33 | -0.954
29 | FWCNVCGAAFTQKGNLLRHIKL [46F_47W_49N_50V_52G_53A_54A_55F_67L_, Q9UKT9] | 1.25 | 2.85 | 1.15 | -0.34
